Assay results taken from PubChem BioAssay.
Inconclusive results are not listed. Active and inactive are the calls of the source.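 The calls were made as follows, unless noted: active = inhibition above the screen-wide mean plus 3 SD, about 51%; inactive = the rest.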

Legend:
[1] = yeast TOR pathway RPL19A-GFP modulators, primary screen, cell-based, S. cerevisiae, multiplex flow cytometry (AID 1862; in the data active = percent of DMSO control GFP below about 86%;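 also: lower values mimic rapamycin by blocking the RPL19A rise seen in DMSO cells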); conditions: S. cerevisiae RPL19A-GFP strain, flow cytometry fluorescence, 3 h; at 10 µM; stronger effect = lower value
[2] = modulators of MEP2-GFP levels in yeast, primary screen, S. cerevisiae, multiplex flow cytometry (AID 1867;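 active = GFP response, as percent of the DMSO control, above the screen-wide mean plus 3 SD, about 139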;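 also: median GFP channel fluorescence of barcode-gated MEP2-GFP cells measured by flow cytometry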); conditions: S. cerevisiae MEP2-GFP strain, 3 h, at 10 µM, stronger effect = higher value, 100% means same as DMSO wells
[3] = modulators of CIT2-GFP expression in yeast, primary screen, S. cerevisiae, GFP fusion, multiplex flow cytometry (AID 1870;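 active = percent response above a set limit, the screen-wide mean plus 3 SD, cut at about 130% in these data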;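 also: barcoded CIT2-GFP strain pooled with four other GFP strains with rapamycin as positive control; median GFP fluorescence per well over plate mean of DMSO wells so 100% = DMSO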); conditions: 3 h, at 10 µM, stronger effect = higher value
[4] = modulators of LAP4-GFP expression in yeast, primary screen, S. cerevisiae, multiplex flow cytometry (AID 1873;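 active = GFP signal, as percent of the solvent control, above the screen mean plus 3 SD, about 149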); conditions: 3 h, at 10 µM, stronger effect = higher value
[5] = modulators of AGP1-GFP expression in yeast TOR pathway, primary screen, cell-based, multiplex flow cytometry, S. cerevisiae (AID 1887;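 active = GFP signal above the screen-wide mean plus 3 SD, that is over about 124.5% of the solvent control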;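 also: AGP1-GFP fusion strain of S. cerevisiae within a five-strain barcoded multiplex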); conditions: 3 h, at 10 µM, stronger effect = higher value
[6] = inhibitors of CD8+ T cell-vesicle binding, pilot screen, LFA-1/ICAM-1 modulator project, MLPCN validation set, flow cytometry (AID 2523;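 active = response below a set limit, under 55% cells CD8-positive and vesicle-bound, and CD8 cells' 90th-percentile brightness under 279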;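 as to vesicle binding response: mean PE anti-B7-1 fluorescence of CD8+ cells relative to row control; 100% = QL9-loaded vesicles with DMSO vehicle in the same plate row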); conditions: 2C mouse CD8+ T cells, at 7 µM, stronger effect = lower value; double positive events: measured here: CD8+/vesicle+ event percentage
[7] = target: Integrin beta-1 (Homo sapiens) + Integrin alpha-4 (Homo sapiens) (UniProt P13612+P05556); assay: inhibition of HUTS-21 binding to VLA-4, pilot screen, VLA-4 allosteric modulator project, U937 cells, HUTS-21 mAb, flow cytometry, validation set (AID 2674;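 active = inhibition above 50%, about 3 SD of the validation set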;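 also: antibody binding induced by the VLA-4 ligand LDV present at three times its Kd; 0% = LDV ligand with antibody and no compound and 100% = antibody without LDV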); conditions: HUTS-21 LIBS mAb binding, at 6.7 µM, stronger effect = higher value, binding induced by LDV ligand
Sequence of Integrin beta-1 (Homo sapiens) + Integrin alpha-4 (Homo sapiens) (P05556 whole entry, looked up): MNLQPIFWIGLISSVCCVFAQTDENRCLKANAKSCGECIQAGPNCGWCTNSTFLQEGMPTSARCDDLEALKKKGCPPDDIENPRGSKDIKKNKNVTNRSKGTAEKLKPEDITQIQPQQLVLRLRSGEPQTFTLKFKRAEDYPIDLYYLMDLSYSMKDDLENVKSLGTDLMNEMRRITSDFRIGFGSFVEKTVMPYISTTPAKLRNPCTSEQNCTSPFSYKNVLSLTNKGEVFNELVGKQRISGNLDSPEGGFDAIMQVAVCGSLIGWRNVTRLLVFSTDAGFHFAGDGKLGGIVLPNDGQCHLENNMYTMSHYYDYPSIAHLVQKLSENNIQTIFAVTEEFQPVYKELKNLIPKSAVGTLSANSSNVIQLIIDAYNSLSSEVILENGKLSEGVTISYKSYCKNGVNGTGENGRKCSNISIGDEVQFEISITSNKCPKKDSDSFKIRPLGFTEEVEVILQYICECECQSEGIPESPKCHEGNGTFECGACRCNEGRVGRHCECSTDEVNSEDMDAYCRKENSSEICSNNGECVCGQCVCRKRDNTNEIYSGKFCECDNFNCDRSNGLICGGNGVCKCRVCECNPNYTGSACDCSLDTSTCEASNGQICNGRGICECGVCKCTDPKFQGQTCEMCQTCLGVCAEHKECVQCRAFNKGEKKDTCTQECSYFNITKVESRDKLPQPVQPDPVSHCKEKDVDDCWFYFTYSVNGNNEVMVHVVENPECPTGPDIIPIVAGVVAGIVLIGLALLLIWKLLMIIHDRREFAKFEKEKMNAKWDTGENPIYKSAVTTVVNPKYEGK
Sequence of Integrin beta-1 (Homo sapiens) + Integrin alpha-4 (Homo sapiens) (P13612 whole entry, looked up): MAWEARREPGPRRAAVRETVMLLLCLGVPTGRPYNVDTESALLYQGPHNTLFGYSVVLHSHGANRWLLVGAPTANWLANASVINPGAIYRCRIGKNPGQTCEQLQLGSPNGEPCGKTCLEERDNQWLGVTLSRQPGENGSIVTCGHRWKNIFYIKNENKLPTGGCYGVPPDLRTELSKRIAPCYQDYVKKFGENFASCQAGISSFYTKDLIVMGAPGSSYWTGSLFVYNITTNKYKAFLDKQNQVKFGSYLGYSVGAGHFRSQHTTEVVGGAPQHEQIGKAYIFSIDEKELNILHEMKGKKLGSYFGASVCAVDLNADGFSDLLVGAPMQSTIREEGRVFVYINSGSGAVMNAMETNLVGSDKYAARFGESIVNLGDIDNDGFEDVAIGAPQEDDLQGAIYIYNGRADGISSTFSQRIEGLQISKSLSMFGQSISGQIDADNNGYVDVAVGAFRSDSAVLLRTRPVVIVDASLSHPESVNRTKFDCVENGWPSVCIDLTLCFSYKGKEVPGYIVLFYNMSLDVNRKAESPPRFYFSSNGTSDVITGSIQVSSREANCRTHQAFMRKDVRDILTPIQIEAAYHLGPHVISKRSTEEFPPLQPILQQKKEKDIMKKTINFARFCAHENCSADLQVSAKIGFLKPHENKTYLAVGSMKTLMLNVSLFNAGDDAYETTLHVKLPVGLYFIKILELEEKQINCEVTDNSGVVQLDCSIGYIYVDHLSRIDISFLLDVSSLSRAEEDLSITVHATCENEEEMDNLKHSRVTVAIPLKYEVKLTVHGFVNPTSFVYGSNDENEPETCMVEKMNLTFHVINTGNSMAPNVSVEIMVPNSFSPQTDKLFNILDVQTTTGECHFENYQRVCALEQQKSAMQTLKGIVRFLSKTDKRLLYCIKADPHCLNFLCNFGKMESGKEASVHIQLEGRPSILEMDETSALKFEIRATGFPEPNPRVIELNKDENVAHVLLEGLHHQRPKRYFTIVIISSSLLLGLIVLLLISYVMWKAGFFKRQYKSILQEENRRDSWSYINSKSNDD

[8] = superoxide lowering in aged yeast cells, pilot screen, validation compound set (AID 2706;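 active = superoxide response below 65% of plate, a cut near 3 SD across the whole screen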;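 also: yeast exposed to compound for one week at 30 degrees C before staining; 100% = mean of all compound wells on the same plate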); conditions: S. cerevisiae aging, superoxide DHE fluorescence; at 10 µM; stronger effect = lower value
[9] = target: Beta-adrenergic receptor kinase 1 (Homo sapiens) (UniProt P25098); assay: GRK2 binders displacing RNA aptamer, biochemical, validation, human GRK2, bead flow cytometry (AID 488806;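 active = aptamer binding inhibition above 30%, about 3 SD of noise from non-fluorescent compounds; inactive = inhibition at or below 30%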); conditions: bead-bound GRK2, FAM-aptamer displacement, at 10 µM, stronger effect = higher value
Sequence of Beta-adrenergic receptor kinase 1 (Homo sapiens) (P25098 whole entry, looked up): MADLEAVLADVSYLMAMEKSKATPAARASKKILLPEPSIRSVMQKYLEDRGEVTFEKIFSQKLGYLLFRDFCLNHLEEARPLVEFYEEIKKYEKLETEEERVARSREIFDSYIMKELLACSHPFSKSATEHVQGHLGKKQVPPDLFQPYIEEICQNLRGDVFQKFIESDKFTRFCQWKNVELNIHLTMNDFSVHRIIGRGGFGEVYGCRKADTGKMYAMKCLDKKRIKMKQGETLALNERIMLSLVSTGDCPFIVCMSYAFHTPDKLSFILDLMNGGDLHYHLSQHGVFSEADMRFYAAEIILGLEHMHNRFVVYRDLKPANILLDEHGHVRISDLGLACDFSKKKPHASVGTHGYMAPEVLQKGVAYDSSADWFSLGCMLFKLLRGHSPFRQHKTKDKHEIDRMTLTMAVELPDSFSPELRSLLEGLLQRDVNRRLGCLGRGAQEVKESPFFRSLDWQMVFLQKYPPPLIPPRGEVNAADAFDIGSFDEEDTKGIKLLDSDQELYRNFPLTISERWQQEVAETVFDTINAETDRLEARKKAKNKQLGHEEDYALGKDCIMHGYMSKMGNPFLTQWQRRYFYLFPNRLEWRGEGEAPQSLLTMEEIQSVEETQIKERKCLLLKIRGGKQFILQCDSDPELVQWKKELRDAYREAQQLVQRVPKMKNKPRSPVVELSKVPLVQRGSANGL

[10] = target: Beta-2 adrenergic receptor (Homo sapiens) (UniProt P07550); assay: beta2AR agonists driving receptor internalization, pilot screen, cell-based, FAP fluorogen, flow cytometry, validation set (AID 504459;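 active = percent response above 42, roughly 3 SD of non-fluorescent test compounds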;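 also: agonist-driven loss of surface beta2AR via internalization measured by FAP dye flow cytometry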); conditions: Am2.2-beta2AR cells, FAP surface receptor flow cytometry; at 10 µM; stronger effect = higher value
Sequence of Beta-2 adrenergic receptor (Homo sapiens) (P07550 whole entry, looked up): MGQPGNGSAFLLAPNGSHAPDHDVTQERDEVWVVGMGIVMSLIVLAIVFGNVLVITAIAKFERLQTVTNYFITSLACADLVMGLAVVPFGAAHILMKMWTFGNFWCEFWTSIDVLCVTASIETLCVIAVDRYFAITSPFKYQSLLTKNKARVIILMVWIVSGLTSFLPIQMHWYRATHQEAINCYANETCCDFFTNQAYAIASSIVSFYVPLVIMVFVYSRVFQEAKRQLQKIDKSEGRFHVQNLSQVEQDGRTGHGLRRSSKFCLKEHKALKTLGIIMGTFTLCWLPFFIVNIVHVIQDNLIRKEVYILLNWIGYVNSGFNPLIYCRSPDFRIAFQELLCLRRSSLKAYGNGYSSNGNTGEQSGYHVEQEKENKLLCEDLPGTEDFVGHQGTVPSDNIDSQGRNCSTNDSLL

[11] = target: AP-2 complex subunit beta (Homo sapiens) (UniProt P63010); assay: inhibitors of arrestin peptide binding to AP2, pilot screen, biochemical, validation set, GST-AP2 beads, flow cytometry (AID 504541;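 active = inhibition above 54%, about 3 SD of non-fluorescent compounds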;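 also: AP2 carries R879A mutation and is captured from E. coli lysate; bead-bound FITC arrestin peptide fluorescence measuring arrestin peptide binding to AP2; 0% = DMSO wells and 100% = excess unlabeled arrestin peptide control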); conditions: FITC arrestin peptide, at 10 µM, stronger effect = higher value, AP2 beta2 appendage fragment, R879A mutant
Sequence of AP-2 complex subunit beta (Homo sapiens) (P63010 whole entry, looked up, the tested form may be a part, one chain of several): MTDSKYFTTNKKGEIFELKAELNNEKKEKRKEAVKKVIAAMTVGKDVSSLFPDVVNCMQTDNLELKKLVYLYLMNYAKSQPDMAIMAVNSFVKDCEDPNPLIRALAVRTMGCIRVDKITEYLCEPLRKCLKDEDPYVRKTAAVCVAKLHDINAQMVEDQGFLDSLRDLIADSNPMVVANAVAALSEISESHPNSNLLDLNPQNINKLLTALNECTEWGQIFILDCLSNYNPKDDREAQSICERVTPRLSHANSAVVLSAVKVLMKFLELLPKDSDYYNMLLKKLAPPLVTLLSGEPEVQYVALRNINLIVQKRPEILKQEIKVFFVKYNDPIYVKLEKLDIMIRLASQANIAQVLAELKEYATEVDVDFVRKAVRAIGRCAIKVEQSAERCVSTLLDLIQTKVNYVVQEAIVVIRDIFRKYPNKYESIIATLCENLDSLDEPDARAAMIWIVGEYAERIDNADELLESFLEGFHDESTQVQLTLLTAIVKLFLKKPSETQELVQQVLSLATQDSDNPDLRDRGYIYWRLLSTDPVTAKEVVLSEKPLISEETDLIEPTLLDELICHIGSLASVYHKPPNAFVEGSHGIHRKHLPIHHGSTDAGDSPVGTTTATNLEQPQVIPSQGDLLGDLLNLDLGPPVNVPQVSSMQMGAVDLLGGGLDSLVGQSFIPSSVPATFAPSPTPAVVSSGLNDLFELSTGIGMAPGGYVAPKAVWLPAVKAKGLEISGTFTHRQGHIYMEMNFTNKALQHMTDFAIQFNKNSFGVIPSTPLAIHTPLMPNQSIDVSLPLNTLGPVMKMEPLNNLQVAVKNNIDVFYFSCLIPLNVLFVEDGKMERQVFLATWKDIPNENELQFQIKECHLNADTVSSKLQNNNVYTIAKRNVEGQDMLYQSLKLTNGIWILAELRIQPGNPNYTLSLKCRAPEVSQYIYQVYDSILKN

[12] = yeast V-ATPase proton transport modulators, S. cerevisiae, pHLuorin, HTS validation (AID 504600; in the data active = response above about 15%;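 also: plate controls were DMSO for no effect and reference compound for full effect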); conditions: S. cerevisiae pHLuorin cytosolic pH, at 10 µM, stronger effect = higher value
[13] = test system: anti-desmoglein-3 scFv antibody binding to human DSG3; assay: inhibitors of anti-DSG3 scFv binding to DSG3, pilot screen, biochemical, validation compound set, bead-based, flow cytometry (AID 588368;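 active = binding below the plate cutoff, the plate median minus 3 SD, with a reading above zero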;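 also: signal is the median channel fluorescence of bead-bound GFP antibody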); conditions: Protein G beads, DSG3-Fc, scFv-GFP binding, at 10 µM, stronger effect = lower value
[14] = inhibitors of fungal efflux pumps CDR1, CDR2, MDR1, pilot screen, validation compound set, multiplex, phenotypic (AID 588506;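 active = efflux inhibition above 0.42, the validation set average plus 4 SD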;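 also: Nile Red retained in cells so higher fluorescence means more efflux inhibition; 0 = negative control wells and 1 = enniatin B 25 µM full block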); conditions: S. cerevisiae pump-expressing triplex, Nile Red efflux flow cytometry; at 10 µM; stronger effect = higher value; the pumps come from Candida albicans
[15] = target: ATP-binding cassette sub-family B member 6 (Homo sapiens) (UniProt Q9NP58); assay: ABCB6 transporter inhibitors, pilot screen, K562-ABCB6 cells, flow cytometry, validation set (AID 588550); conditions: K562-ABCB6 porphyrin accumulation, 1 h, at 10 µM, stronger effect = higher value;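 also: 0% = DMSO wells and 100% = benzethonium chloride 70 µM positive control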
Sequence of ATP-binding cassette sub-family B member 6 (Homo sapiens) (Q9NP58 whole entry, looked up): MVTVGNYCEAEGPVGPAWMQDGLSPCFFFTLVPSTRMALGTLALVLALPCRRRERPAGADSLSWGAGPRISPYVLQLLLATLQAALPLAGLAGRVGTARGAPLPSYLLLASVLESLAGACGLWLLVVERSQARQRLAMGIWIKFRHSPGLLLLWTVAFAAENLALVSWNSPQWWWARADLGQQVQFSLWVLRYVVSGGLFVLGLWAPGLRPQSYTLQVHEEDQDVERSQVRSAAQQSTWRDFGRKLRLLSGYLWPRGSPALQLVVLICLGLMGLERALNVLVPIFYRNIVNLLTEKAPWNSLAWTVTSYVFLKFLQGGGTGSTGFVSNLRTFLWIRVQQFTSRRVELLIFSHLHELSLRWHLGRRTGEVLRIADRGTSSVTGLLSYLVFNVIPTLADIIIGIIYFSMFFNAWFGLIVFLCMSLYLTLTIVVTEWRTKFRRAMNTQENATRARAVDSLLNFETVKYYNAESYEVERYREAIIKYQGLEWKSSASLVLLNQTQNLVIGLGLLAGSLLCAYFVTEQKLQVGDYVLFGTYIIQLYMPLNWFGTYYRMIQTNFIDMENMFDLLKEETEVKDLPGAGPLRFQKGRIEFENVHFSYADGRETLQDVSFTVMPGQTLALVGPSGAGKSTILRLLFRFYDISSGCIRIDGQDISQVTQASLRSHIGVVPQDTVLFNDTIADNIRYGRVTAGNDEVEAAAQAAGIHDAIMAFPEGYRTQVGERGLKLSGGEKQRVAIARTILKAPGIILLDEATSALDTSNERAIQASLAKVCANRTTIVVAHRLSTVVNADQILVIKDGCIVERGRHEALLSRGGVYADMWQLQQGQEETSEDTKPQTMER

[16] = promoters of myeloid differentiation in arrested cells, primary screen, cell-based, GFP/MAC1 double positive, flow cytometry, validation set (AID 588685;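 active = differentiation response of at least 50%, scaled between solvent and reference control, from cells with both markers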;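 also: compound exposure lasts four days before antibody staining and flow analysis; 0% = DMSO wells and 100% = 5 µM fulvestrant positive control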); conditions: ER-HoxA9 marrow cells, stronger effect = higher value, normalized: vehicle 0, fulvestrant 100

C[C@H](CCC(=O)O)[C@H]1CC[C@H]2[C@@H]3C(=O)C[C@@H]4CC(=O)CC[C@]4(C)[C@H]3CC(=O)[C@]12C
57.7%: double positive events [6]
inactive: percent of DMSO control GFP [1] 99.3% | GFP response vs DMSO [2] 105% | percent response of DMSO control [3] 101% | GFP response vs DMSO [4] 120% | GFP response, % of DMSO [5] 119% | vesicle binding response [6] 220% | inhibition [7] 22.7% | superoxide response (% of plate) [8] 95.4% | aptamer binding inhibition [9] 4% | response [10] -23.4% | inhibition [11] 10.1% | response [12] -2.4% | binding (% of control) [13] 109% | efflux inhibition (fraction of control) [14] -0.09 | inhibition [15] 0% | differentiation response [16] -11.9%

c1ccc(SSc2ccccc2)cc1
62.9%: double positive events [6]
inactive: percent of DMSO control GFP [1] 105% | GFP response vs DMSO [2] 108% | percent response of DMSO control [3] 118% | GFP response vs DMSO [4] 96.6% | GFP response, % of DMSO [5] 103% | vesicle binding response [6] 301% | inhibition [7] -0.45% | superoxide response (% of plate) [8] 93.6% | aptamer binding inhibition [9] 2% | response [10] 1.12% | inhibition [11] -24.5% | response [12] 3.24% | binding (% of control) [13] 93.5% | efflux inhibition (fraction of control) [14] -0.04 | inhibition [15] -6% | differentiation response [16] -2.69%

CCc1nc2ccccc2n1Cc1ccc(OC)c(OC)c1
60.7%: double positive events [6]
inactive: percent of DMSO control GFP [1] 98.1% | GFP response vs DMSO [2] 99.6% | percent response of DMSO control [3] 95.7% | GFP response vs DMSO [4] 107% | GFP response, % of DMSO [5] 109% | vesicle binding response [6] 132% | inhibition [7] 3.14% | superoxide response (% of plate) [8] 105% | aptamer binding inhibition [9] 3% | response [10] -19% | inhibition [11] 7.51% | response [12] 2.99% | binding (% of control) [13] 89.6% | efflux inhibition (fraction of control) [14] 0 | inhibition [15] 2% | differentiation response [16] 18.7%

CSc1ccc(CN2CCN(CCC(C)C)C(CCO)C2)cc1 (stereo not drawn)
inactive: percent of DMSO control GFP [1] 101% | GFP response vs DMSO [2] 106% | percent response of DMSO control [3] 109% | GFP response vs DMSO [4] 117% | vesicle binding response [6] 199% | inhibition [7] 4.84% | superoxide response (% of plate) [8] 91.4% | aptamer binding inhibition [9] -1% | response [10] -11.6% | inhibition [11] -9.19% | response [12] 2.63% | binding (% of control) [13] 102% | efflux inhibition (fraction of control) [14] -0.09 | inhibition [15] 0% | differentiation response [16] -5.97%
61.2%: double positive events [6]
active: GFP response, % of DMSO [5] 131%
